Drawing on PubChem BioAssay AID2401 (Southern Research Specialized Biocontainment Screening …, 2010), this text covers outcome for 115 compounds.

In all, about 2,200 compounds went through this assay and about 530 (24%) were called active.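 How the source made its calls: active means inhibition above a set limit at one or more concentrations of the dose series; inactive means inhibition under that limit at every dose.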 Not all results are given here. Entries that show only a call come without a potency. Potency and affinity values are given separately.

A short description of the experiment: S. Typhimurium nonspecific reporter signal inhibition – Salmonella Typhimurium, GFP fluorescence, counter-screen for PhoP regulon inhibitor project, dose response (AID 2401).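 Further: S. typhimurium with Mg-insensitive nmpC-GFP reporter grown at 10 µM Mg2+; drop in reporter fluorescence reflects general culture growth inhibition.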 The settings on record: 4 h; series mostly up to 150 µM. Background: Counterscreens check selectivity or assay interference.
With `O=C1CSC(=S)N1c1ccc(F)cc1`, the call was inactive.

As for `O=C1N=c2ccccc2=C1c1[nH]c(=S)[nH]c1O`, the compound was called inactive.

As to `Cc1ccccc1-n1nc(-c2ccc(N)cc2)cc1N`, the compound was classed as inactive.

Regarding `CC(=O)N(Cc1ccc(Cl)cc1)c1cnccn1`, the call was inactive.

Take `NCCCC[C@H]1CN=C(N)N1CCC12CC3CC(CC(C3)C1)C2`: the call was inactive.

On to `CCN(c1ccc(OCC(=O)OCC(=O)Nc2ccc(F)c(F)c2F)cc1)S(=O)(=O)c1ccccc1`, for which the result was inactive.

As for `COc1ccc2nc(SCC(=O)N(C)C3CCCCC3)c(C#N)cc2c1`, the outcome was inactive.

Turning to `CC1CCC(NC(=O)C2c3ccccc3C(=O)N2Cc2cccs2)CC1` (stereo not given), the compound was called inactive.

For `Cc1ccc(Nc2nc(CSc3nnc(-c4ccc(F)cc4)n3C)cs2)cc1`, the compound was classed as inactive.

For `CCOc1ccc(NC(=O)Nc2cccs2)cc1`, the compound was classed as inactive.

With `CC(=O)c1sc(NC(=O)COc2ccc([N+](=O)[O-])cc2)nc1C`, the call was inactive.

As for `CCOC(=O)C1=C(C)NC(=O)NC1c1ccsc1` (stereo not given), the compound was called inactive.

For the compound `O=C1c2ccccc2C(=O)N1c1cccc(-c2csc(Nc3ccc4c(c3)OCO4)n2)c1`, the compound was called inactive.

Take `COC(=O)Cn1cc(C(=O)c2ccco2)c2ccccc21`: the call was inactive.

As for `COC(=O)c1sccc1NC(=O)c1csc2c1CCCC2`, the compound was called inactive.

As for `COCCNC(=O)CSCc1c(F)cccc1Cl`, the compound was called inactive.

Regarding `Cn1ncc(Br)c1C(=O)NCc1cccs1`, the compound was classed as inactive.

On to `CCOC(=O)c1cnc(SCC(=O)Nc2ccc(N3CCOCC3)c(Cl)c2)nc1N`, for which the result was inactive.

For the compound `CCOC(=O)N1CCC(NC(=O)CCC(=O)c2ccccc2)CC1`, the compound was called inactive.

Take `CNC(=O)c1ccc(-c2ccc(F)cc2)s1`: the compound was classed as inactive.

In the case of `CCCCOC(=O)CSc1nc2c(c(=O)[nH]c(=O)n2C)n1C/C=C(\C)Cl`, the result was inactive.

For the compound `CCCN(CCC)CCCNS(=O)(=O)c1ccc2c(c1)oc(=O)n2C`, the outcome was inactive.

With `O=C1c2[nH]nc(-c3ccccc3O)c2C(c2ccc(F)cc2)N1Cc1ccco1` (stereo not given), the outcome was inactive.

For the compound `COc1ccc(NC(=O)CSc2nnc(-c3cccs3)n2Cc2ccco2)cc1OC`, the compound was called inactive.

As for `COc1ccc(OC)c(C2C=C(C34CC5CC(CC(C5)C3)C4)NC(=S)N2)c1` (stereo not given), the compound was called inactive.

Take `CCn1c(Cc2ccccc2)nnc1SCC(=O)Nc1ccc(S(N)(=O)=O)cc1`: the compound was classed as inactive.

In the case of `Cc1cc(C)nc(/N=C(\N)Nc2ccc(SC(F)F)cc2)n1`, the compound was classed as inactive.

As for `Cc1[nH][nH]c(=O)c1C(c1ccc(O)c([N+](=O)[O-])c1)c1c(C)[nH][nH]c1=O`, the compound was classed as inactive.

Consider `CCCc1[nH][nH]c(=O)c1C(c1ccc(Br)cc1)C(C#N)C#N` (stereo not given), for which the compound was called inactive.

As to `CN(CCC(=O)Nc1ccc(Br)cc1)Cc1ccccc1`, the compound was called inactive.

`CCCc1nc2c(o1)CC(CC(C)SCC)CC2=O` (stereo not given): the compound was classed as inactive.

Consider `O=C(Nc1ccc(Cl)cc1)N1CC=CCC1`, for which the compound was called inactive.

For `C/C(=N/NC(=O)Cc1cccn1C)c1ccccc1`, the call was inactive.

`Nc1ccc2nc(SCC(=O)Nc3ccc(N4CCOCC4)c(Cl)c3)sc2c1`: the compound was called inactive.

Turning to `COc1cccc(NS(=O)(=O)c2c(C)cc(C)cc2C)c1`, the compound was called inactive.

`COc1ccc(-c2ccc(C#N)c(SCC(=O)NCCc3ccccc3)n2)cc1OC`: the compound was classed as inactive.

`Cc1ccc(Nc2nc(Cl)nc(N(C)C#N)n2)cc1`: the compound was called inactive.

In the case of `c1csc(C2Nc3cccc4cccc(c34)N2)c1`, the result was inactive.

With `Clc1ccc(OCCn2ccnc2)c2ccccc12`, the result was inactive.

Consider `CCOCC(=O)Nc1ccc(F)c(F)c1`, for which the outcome was inactive.

As for `Cc1ncoc1C(=O)Nc1cccc(Cl)c1`, the outcome was inactive.

With `COCCNC(=S)N(Cc1cccnc1)Cc1ccc(OC)c(OC)c1`, the outcome was inactive.

On to `O=C1NC(=O)C(=C2CCCCCC2)S1`, for which the compound was classed as inactive.

In the case of `Nc1cc(N2CCCCC2)c(Cl)cc1[N+](=O)[O-]`, the outcome was inactive.

On to `Cc1ccc(N2C(=O)CC(Nc3ccccc3)C2=O)cc1` (stereo not given), for which the outcome was inactive.

For the compound `COc1ccc(-c2nnc(SCCC(=O)O)n2-c2ccccc2)cc1`, the outcome was inactive.

Take `Nc1nc(-c2ccc3c(c2)OCCO3)cs1`: the outcome was inactive.

Take `Cc1ccc(C)c(NC(=S)NCCSc2ccc(Cl)cc2)c1`: the outcome was inactive.

As for `CCc1cc2c(NCCC(=O)O)nc(C)nc2s1`, the compound was called inactive.

Consider `CC(=O)Nc1ccc(-c2nnc(SCc3c(C)cc(C)cc3C)n2C)cc1`, for which the call was inactive.

With `c1ccc(CSc2snnc2-c2ccccc2)cc1`, the call was inactive.

Regarding `CCn1c(SCC(=O)Nc2ccc3c(c2)oc2ccccc23)nnc1-c1ccc(N)cc1`, the compound was classed as inactive.

Consider `NNC(=O)CNC(c1ccccc1)c1cc(Br)ccc1NC(=O)c1ccc(Br)cc1` (stereo not given), for which the outcome was inactive.

In the case of `Cc1cccc(N2CCN(CC(=O)Nc3nccs3)CC2)c1C`, the call was inactive.

`FC(F)(F)c1cccc(NC(=S)NCCN2CCOCC2)c1`: the compound was classed as inactive.

In the case of `Cc1cc(C)cc(-n2c(C)cc(C=C(C#N)C#N)c2C)c1`, the compound was classed as inactive.

Consider `CCOC(=O)C1=C(C)Nc2nc3ccccc3n2C1c1cccs1` (stereo not given), for which the compound was called inactive.

As to `Cc1ccc(C(=O)Oc2cccc(NC(=O)c3cccs3)c2)cc1S(=O)(=O)N1CCOCC1`, the result was inactive.

As to `COc1c(Cl)cnn(-c2ccc(C)cc2)c1=O`, the outcome was inactive.

In the case of `CCc1c(C)c2cc(Cl)c(O)c(CN3CCCCC3)c2oc1=O`, the compound was called inactive.

As for `CCc1ccc(NC(=O)c2noc3c2CCc2ccccc2-3)cc1`, the result was inactive.

`C=CCOc1ccc(/C=N/NC(=O)CN(c2cc(Cl)ccc2OC)S(=O)(=O)c2ccc(C)c([N+](=O)[O-])c2)cc1`: the call was inactive.

Take `O=C(NCCc1cn2ccccc2n1)c1ccccc1F`: the compound was classed as inactive.

Regarding `Cc1nc(SCC(=O)NC(C)c2ccccc2)c2oc3ccccc3c2n1` (stereo not given), the result was inactive.

As to `COc1ccc(C(=O)N2CCc3cc(OC)c(OC)cc3C2)cc1OC`, the call was inactive.

As to `Cc1ccc(S(=O)(=O)NNC(=O)c2ccc(O)cc2)cc1`, the outcome was inactive.

As to `CCOC(=O)c1sc(NC(=O)Nc2ccc(Cl)cc2)cc1C`, the compound was classed as inactive.

In the case of `CCc1ccc2[nH]c(=O)c(CN(Cc3ccccc3)C(=O)Nc3ccccc3OC)cc2c1`, the outcome was inactive.

Turning to `COc1ccccc1N1CCN(C(=O)c2cccc3c(=O)c(C)c(-c4ccccc4)oc23)CC1`, the call was inactive.

As to `COc1ccccc1NC(=S)NC(=O)C(C)(C)C`, the compound was classed as inactive.

Regarding `CCN1C(=O)N/C(=C/c2ccc(Sc3ccc(C)cc3)o2)C1=O`, the compound was called inactive.

For the compound `CC(=O)c1cccc(NC(=O)Nc2cc3sccc3n2C)c1`, the call was inactive.

Turning to `COc1cc(C2SCC(=O)N2c2nnc(C34CC5CC(CC(C5)C3)C4)s2)cc(OC)c1OC` (stereo not given), the result was inactive.

Consider `Brc1ccc(OCCn2ccnc2)cc1`, for which the compound was called inactive.

In the case of `CCCCNC(=O)OC1CCS(=O)(=O)C1` (stereo not given), the compound was classed as inactive.

On to `O=c1c(Cl)c(Cl)cnn1Cc1ccccc1Cl`, for which the compound was called inactive.

`Cc1ccc(S(=O)(=O)N(CC(=O)N=Nc2c(O)[nH]c3ccccc23)c2ccc(C)c(C)c2)cc1`: the compound was classed as inactive.

Turning to `Cc1ccccc1C(=O)N(C)Cc1ccccc1`, the result was inactive.

Consider `CCc1nc2cc(Cl)c(Cl)cc2[nH]1`, for which the outcome was inactive.

For `Cc1ccc(S(=O)(=O)c2cn(Cc3ccc(F)cc3)c3cc4c(cc3c2=O)OCO4)cc1`, the outcome was inactive.

Regarding `CCn1cc(C(=O)O)c(=O)c2cc(Br)ccc21`, the compound was called inactive.

On to `O=C(Cn1nc(Cc2cccnc2)c2ccccc2c1=O)NCc1ccc2c(c1)OCO2`, for which the call was inactive.

Consider `O=C(O)c1cc(NCc2ccc3c(c2)OCO3)ccc1N1CCOCC1`, for which the compound was called inactive.

For the compound `COc1ccc(OC)c(-c2cc(C(=O)Nc3c(C)nn(Cc4ccccc4)c3C)no2)c1`, the result was inactive.

On to `CCS(=O)(=O)Nc1cc(C(=O)OC)ccc1C(=O)OC`, for which the compound was classed as inactive.

Regarding `Cn1nnnc1SCC(=O)NC1CCCCC1`, the outcome was inactive.

As to `COC(=O)c1ccc(NC(=S)Nc2ccc3ccccc3c2)cc1`, the compound was classed as inactive.

`Cc1nn2c(=O)cc(CSc3nc4ccccc4[nH]3)nc2s1`: the call was inactive.

`CCn1ncc(/C=C/C(=O)NCc2cn(C)nc2C)c1C`: the outcome was inactive.

For the compound `COc1ccc(S(=O)(=O)N2CCN(Cc3ccccc3)CC2)cc1`, the compound was called inactive.

As to `CCN(CC)S(=O)(=O)c1ccc2[nH]cc(C(=O)NCCc3ccccc3)c(=O)c2c1`, the call was inactive.

As for `Cc1ccc(C)c(NC(=O)C(Sc2nnc(-c3cccs3)o2)c2ccccc2)c1` (stereo not given), the result was inactive.

As for `CN(c1ccccc1)S(=O)(=O)c1ccc(C(=O)Nc2nnc(-c3ccc(F)cc3)o2)cc1`, the compound was classed as inactive.

For `Oc1ccc(Br)cc1-c1nc2cnccn2c1NC1CCCCC1`, the compound was called inactive.

Turning to `O=C(Nc1ccccn1)NC1CCCCC1`, the compound was called inactive.

For the compound `COc1ccc(N2C(=O)C3CCCN3C2c2cccc(C)c2)cc1Cl` (stereo not given), the outcome was inactive.

In the case of `O=C(/C=C/c1ccco1)N/C(=C\c1ccccc1)C(=O)NCCc1nc2ccccc2[nH]1`, the compound was classed as inactive.

Consider `Cc1ccccc1Nc1nnc(SCC(=O)NC2CCCc3ccccc32)s1` (stereo not given), for which the result was inactive.

With `CC(C(=O)NC1CCCc2ccccc21)N1CCN(Cc2ccc3c(c2)OCO3)CC1` (stereo not given), the result was inactive.

As to `Cc1ccc(CNc2oc(-c3cccs3)nc2C#N)cc1`, the compound was classed as inactive.

Turning to `CN(CC(=O)N1CCN(c2ccccn2)CC1)S(=O)(=O)c1ccc2ccccc2c1`, the compound was classed as inactive.

Take `COc1ccc(C2C(C#N)=C(N)OC3=C2C(=O)CCC3)cc1Cn1cc([N+](=O)[O-])cn1` (stereo not given): the outcome was inactive.

`COc1ccc(Nc2nnc(SCc3cn4c(C)cccc4n3)s2)cc1`: the compound was classed as inactive.

Consider `Clc1ccc(Nc2ccc(NCc3ccccc3)nn2)cc1`, for which the call was inactive.

In the case of `Cc1cc(N/N=C/c2cccc(Cl)c2)nc(NCc2ccccc2)n1`, the call was inactive.

As for `Cc1ccc(NC(=O)CSc2nnc(C3CCCCC3)n2N)cc1F`, the outcome was inactive.

In the case of `CCOc1ccc2nc(COC(=O)c3ccco3)c(C(C)=O)[n+]([O-])c2c1`, the compound was classed as inactive.

Consider `O=C(Nc1ccc(Br)cc1)c1ccc(F)c(S(=O)(=O)NCc2cccs2)c1`, for which the call was inactive.

Take `NCCCCCc1nnc(SCc2ccc(Cl)c(Cl)c2)o1`: the compound was called inactive.

Consider `O=C(Cn1cc[n+](CC(=O)c2ccccc2)c1)c1ccccc1`, for which the call was inactive.

`CC(C)(C)c1n[nH]c(=S)n(/N=C/c2cccs2)c1=O`: the result was inactive.

For the compound `N#CC1=C(N)SC(N)=C(C#N)C1c1ccc([N+](=O)[O-])cc1`, the result was inactive.

As for `Cc1cc(Oc2ccc(-c3nnc(-c4ccccc4)o3)cc2[N+](=O)[O-])ccc1Cl`, the compound was called inactive.

`Cc1ccccc1OCCSCc1nc2ccccc2[nH]1`: the result was inactive.

With `O=C(CCN1C(=O)c2ccccc2S1(=O)=O)Nc1ccc2c(c1)OCCO2`, the compound was classed as inactive.
